# Measurements as given in PubChem BioAssay (EPA / NIEHS).
# Where “and” joins values, the source holds several entries; their conditions need not be identical. Identical values can stand only once. Inconclusive results are not listed. A structure can be active in one record and inactive in another. Calls of active or inactive are those of the source. Rule for the calls: active = hit-call score of the fitted dose curve at least 0.9, where 1 is the maximum; inconclusive = response in the unintended direction; inactive = score below 0.9.
# Experiments:
# [1] = molecular target: human Raf-1 Proto-Oncogene, serine/threonine Kinase (RAF1), RAF1 (gene 5894) (UniProt P04049); test: NVS_ENZ_hRAF1: NovaScreen (NVS) Enzymatic Assay for human Raf-1 Proto-Oncogene, serine/threonine Kinase (RAF1) (AID 2283216)
# Summary of the method: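 Single-point screening at 25 uM (duplicate), followed by singleton concentration-response to 50 uM maximum for chemicals exceeding threshold. Enzyme activity from fluorescent substrate-product mobility-shift separation after 1 h, relative to DMSO.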
# [2] = molecular target: human Sirtuin 1 (SIRT1), SIRT1 (gene 23411) (UniProt Q96EB6); test: NVS_ENZ_hSIRT1: NovaScreen (NVS) Enzymatic Assay for human Sirtuin 1 (SIRT1) (AID 2283219)
# Summary of the method: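 Cell-free recombinant SIRT1 with a fluorescent substrate; substrate and product separated by electrophoretic mobility shift and read by fluorescence intensity, 1 h after dosing. Primary screen at 25 uM in duplicate; hits re-run in concentration-response up to 50 uM, relative to DMSO.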
# [3] = molecular target: human Sirtuin 2 (SIRT2), SIRT2 (gene 22933) (UniProt Q8IXJ6); test: NVS_ENZ_hSIRT2: NovaScreen (NVS) Enzymatic Assay for human Sirtuin 2 (SIRT2) (AID 2283217)
# Summary of the method: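 Single-point duplicate screen at 25 uM, then concentration-response (max 50 uM) for chemicals passing threshold. Enzyme activity of recombinant human SIRT2 measured after 1 hr by fluorescence with mobility-shift separation of product; DMSO baseline.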
# [4] = molecular target: human Tropomyosin Receptor Kinase A (TRKA), NTRK1 (gene 4914) (UniProt P04629); test: NVS_ENZ_hTrkA: NovaScreen (NVS) Enzymatic Assay for human Tropomyosin Receptor Kinase A (TRKA) (AID 2283224)
# Summary of the method: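 Compounds were screened at 25 uM in duplicate, then concentration series to a 50 uM top for those meeting threshold (e.g. 30% inhibition). Enzyme was recombinant human TrkA, incubated 1 h. Product formation was quantified by fluorescence after mobility-shift separation.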
# [5] = molecular target: human Vascular Endothelial Growth Factor Receptor 1 (VEGFR1), FLT1 (gene 2321) (UniProt P17948); test: NVS_ENZ_hVEGFR1: NovaScreen (NVS) Enzymatic Assay for human Vascular Endothelial Growth Factor Receptor 1 (VEGFR1) (AID 2283226)
# Summary of the method: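 Kinase activity of recombinant human VEGFR1 was read by fluorescence after electrophoretic separation of product from substrate, 1 h post-dosing; initial duplicate single-point testing at 25 uM, followed by concentration-series follow-up, with DMSO as baseline.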
# [6] = molecular target: human Vascular Endothelial Growth Factor Receptor 3 (VEGFR3), FLT4 (gene 2324) (UniProt P35916); test: NVS_ENZ_hVEGFR3: NovaScreen (NVS) Enzymatic Assay for human Vascular Endothelial Growth Factor Receptor 3 (VEGFR3) (AID 2283229)
# Summary of the method: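 Chemicals first run in duplicate at 25 uM, with actives re-tested in concentration series to a top of 50 uM. Recombinant VEGFR3 activity measured after 1 h via fluorescence with mobility-shift product separation; inhibition fitted relative to DMSO.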
# [7] = molecular target: human Vascular Endothelial Growth Factor Receptor 2 (VEGFR2), KDR (gene 3791) (UniProt P35968); test: NVS_ENZ_hVEGFR2: NovaScreen (NVS) Enzymatic Assay for human Vascular Endothelial Growth Factor Receptor 2 (VEGFR2) (AID 2283230)
# Summary of the method: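 Cell-free recombinant VEGFR2 kinase, fluorescent substrate with electrophoretic mobility-shift separation; read 1 h after dosing. Screened at 25 uM in duplicate, hits to concentration-response up to 50 uM; loss-of-signal versus DMSO.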
# [8] = molecular target: sheep Cyclooxygenase-2 (Cox2), PTGS2 (gene 443460) (UniProt P79208); test: NVS_ENZ_oCOX2: NovaScreen (NVS) Enzymatic Assay for sheep Cyclooxygenase-2 (Cox2) (AID 2283231)
# Summary of the method: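 Compounds were first run at 25 uM in duplicate against tissue-extracted ovine COX-2; those passing a preset inhibition threshold went to singleton concentration-response testing with a 50 uM maximum. Read-out: absorbance at 0.66 hour.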
# [9] = molecular target: sheep Cyclooxygenase-1 (Cox1), PTGS1 (gene 443551) (UniProt P05979); test: NVS_ENZ_oCOX1: NovaScreen (NVS) Enzymatic Assay for sheep Cyclooxygenase-1 (Cox1) (AID 2283239);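 note: actives reduce cyclooxygenase activity so potencies are for inhibitors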
# Summary of the method: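 COX1 from ovine seminal vesicles, activity read colorimetrically about 0.66 h after dosing. Primary screen in duplicate at 25 uM; actives retested in concentration series; loss of signal fitted versus DMSO.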
# [10] = molecular target: rabbit Imidazoline 2 Central (I2C), CKB (gene 100009085) (UniProt P00567); test: NVS_ENZ_rabI2C: NovaScreen (NVS) Enzymatic Assay for rabbit Imidazoline 2 Central (I2C) (AID 2283228)
# Summary of the method: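 Rabbit brain membranes, cell-free; readout by filter-based scintillation counting 1.5 hours after dosing, loss of signal vs DMSO. Initial duplicate test at 25 uM, then concentration-response with 50 uM top concentration.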
# [11] = molecular target: rat Constitutive Nitric Oxide Synthase (CNOS), Nos1 (gene 24598) (UniProt P29476); test: NVS_ENZ_rCNOS: NovaScreen (NVS) Enzymatic Assay for rat Constitutive Nitric Oxide Synthase (CNOS) (AID 2283236)
# Summary of the method: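 Single 25 uM duplicate screen, then concentration series to 50 uM for chemicals meeting threshold. Rat brain membrane-derived CNOS activity detected radiometrically by filtration and scintillation counting, 1 h after compound addition; DMSO as baseline.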
# [12] = molecular target: rat Acetylcholinesterase (AChE), Ache (gene 83817) (UniProt P37136); test: NVS_ENZ_rAChE: NovaScreen (NVS) Enzymatic Assay for rat Acetylcholinesterase (AChE) (AID 2283233)
# Summary of the method: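 Compounds first screened at 25 uM in duplicate, then those passing threshold tested in concentration series up to 50 uM, against AChE from rat brain membranes. Enzyme activity read by absorbance at 0.33 h; inhibition scored versus DMSO.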
# [13] = molecular target: human Sirtuin 3 (SIRT3), SIRT3 (gene 23410) (UniProt Q9NTG7); test: NVS_ENZ_hSIRT3: NovaScreen (NVS) Enzymatic Assay for human Sirtuin 3 (SIRT3) (AID 2283222)
# Summary of the method: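 Cell-free enzyme assay with recombinant protein and fluorescent substrate, product separated by electrophoretic mobility shift; read 1 hour after dosing. Screened in duplicate at 25 uM, then singleton concentration-response up to 50 uM; loss of signal versus DMSO.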
# [14] = tested on: bovine Angiotensin II Receptor Type 2 (AT2), gene 407157; test: NVS_GPCR_bAT2: NovaScreen (NVS) G Protein-Coupled Receptor Assay for bovine Angiotensin II Receptor Type 2 (AT2) (AID 2283240)
# Summary of the method: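 Radioligand displacement on bovine cerebellar membranes, 1 hour incubation, filter-based scintillation counting; loss of signal vs DMSO. Duplicate single-point screen at 25 uM, then concentration-response to 50 uM maximum.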
# [15] = molecular target: human SRC Proto-Oncogene, Non-receptor Tyrosine Kinase (SRC), SRC (gene 6714) (UniProt P12931); test: NVS_ENZ_hSRC: NovaScreen (NVS) Enzymatic Assay for human SRC Proto-Oncogene, Non-receptor Tyrosine Kinase (SRC) (AID 2283223)
# Summary of the method: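 Compounds passing 30% inhibition at 25 uM (duplicate) were titrated to a top concentration of 50 uM. Enzyme activity read by fluorescence with mobility-shift substrate/product separation after 1 h; DMSO baseline.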
# [16] = tested on: rat Monoamine Oxidase, MAO-A, Peripheral (MAOAP), gene 29253; test: NVS_ENZ_rMAOAP: NovaScreen (NVS) Enzymatic Assay for rat Monoamine Oxidase, MAO-A, Peripheral (MAOAP) (AID 2283237)
# Summary of the method: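 Scintillation counting tracked MAO-A activity in a cell-free rat liver mitochondrial membrane prep, read 1.17 hours after compound addition. Single-point duplicate testing at 25 uM preceded concentration-response follow-up; activity was fitted relative to DMSO.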
# [17] = molecular target: rat Monoamine Oxidase, MAO-B, Central (MAOBC), Maob (gene 25750) (UniProt P19643); test: NVS_ENZ_rMAOBC: NovaScreen (NVS) Enzymatic Assay for rat Monoamine Oxidase, MAO-B, Central (MAOBC) (AID 2283238)
# Summary of the method: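 Actives from a duplicate 25 uM screen went on to singleton concentration-response with a 50 uM maximum. Enzyme source was rat brain tissue MAO-B, assayed cell-free. Radiolabelled product was counted by scintillation 1.17 h post-dose, with signal loss relative to DMSO.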
# [18] = molecular target: rat Adenylate Cyclase, Forskolin Stimulated, Adcy5 (gene 64532) (UniProt Q04400); test: NVS_ENZ_rACFSKBinding: NovaScreen (NVS) Enzymatic Assay for rat Adenylate Cyclase, Forskolin Stimulated (AID 2283232)
# Summary of the method: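 Chemicals were first tested at 25 uM in duplicate, then hits run as concentration series with top concentration 50 uM. Enzyme source was rat forebrain membranes; radiometric filter read-out after 1 h, referenced to DMSO.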
# Chain of human Sirtuin 2 (SIRT2), SIRT2 (gene 22933) (Q8IXJ6 whole entry, looked up): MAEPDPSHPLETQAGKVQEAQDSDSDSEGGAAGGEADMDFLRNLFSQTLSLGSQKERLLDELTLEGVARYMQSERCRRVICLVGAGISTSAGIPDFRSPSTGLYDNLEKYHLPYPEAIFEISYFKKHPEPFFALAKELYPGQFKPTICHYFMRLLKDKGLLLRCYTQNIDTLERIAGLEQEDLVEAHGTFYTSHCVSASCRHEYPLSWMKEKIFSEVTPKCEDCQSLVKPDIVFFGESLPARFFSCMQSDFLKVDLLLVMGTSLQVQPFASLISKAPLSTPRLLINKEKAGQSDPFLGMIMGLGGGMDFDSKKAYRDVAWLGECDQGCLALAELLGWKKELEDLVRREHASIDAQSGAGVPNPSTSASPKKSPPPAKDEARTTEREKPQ
# Chain of human Vascular Endothelial Growth Factor Receptor 1 (VEGFR1), FLT1 (gene 2321) (P17948 whole entry, looked up): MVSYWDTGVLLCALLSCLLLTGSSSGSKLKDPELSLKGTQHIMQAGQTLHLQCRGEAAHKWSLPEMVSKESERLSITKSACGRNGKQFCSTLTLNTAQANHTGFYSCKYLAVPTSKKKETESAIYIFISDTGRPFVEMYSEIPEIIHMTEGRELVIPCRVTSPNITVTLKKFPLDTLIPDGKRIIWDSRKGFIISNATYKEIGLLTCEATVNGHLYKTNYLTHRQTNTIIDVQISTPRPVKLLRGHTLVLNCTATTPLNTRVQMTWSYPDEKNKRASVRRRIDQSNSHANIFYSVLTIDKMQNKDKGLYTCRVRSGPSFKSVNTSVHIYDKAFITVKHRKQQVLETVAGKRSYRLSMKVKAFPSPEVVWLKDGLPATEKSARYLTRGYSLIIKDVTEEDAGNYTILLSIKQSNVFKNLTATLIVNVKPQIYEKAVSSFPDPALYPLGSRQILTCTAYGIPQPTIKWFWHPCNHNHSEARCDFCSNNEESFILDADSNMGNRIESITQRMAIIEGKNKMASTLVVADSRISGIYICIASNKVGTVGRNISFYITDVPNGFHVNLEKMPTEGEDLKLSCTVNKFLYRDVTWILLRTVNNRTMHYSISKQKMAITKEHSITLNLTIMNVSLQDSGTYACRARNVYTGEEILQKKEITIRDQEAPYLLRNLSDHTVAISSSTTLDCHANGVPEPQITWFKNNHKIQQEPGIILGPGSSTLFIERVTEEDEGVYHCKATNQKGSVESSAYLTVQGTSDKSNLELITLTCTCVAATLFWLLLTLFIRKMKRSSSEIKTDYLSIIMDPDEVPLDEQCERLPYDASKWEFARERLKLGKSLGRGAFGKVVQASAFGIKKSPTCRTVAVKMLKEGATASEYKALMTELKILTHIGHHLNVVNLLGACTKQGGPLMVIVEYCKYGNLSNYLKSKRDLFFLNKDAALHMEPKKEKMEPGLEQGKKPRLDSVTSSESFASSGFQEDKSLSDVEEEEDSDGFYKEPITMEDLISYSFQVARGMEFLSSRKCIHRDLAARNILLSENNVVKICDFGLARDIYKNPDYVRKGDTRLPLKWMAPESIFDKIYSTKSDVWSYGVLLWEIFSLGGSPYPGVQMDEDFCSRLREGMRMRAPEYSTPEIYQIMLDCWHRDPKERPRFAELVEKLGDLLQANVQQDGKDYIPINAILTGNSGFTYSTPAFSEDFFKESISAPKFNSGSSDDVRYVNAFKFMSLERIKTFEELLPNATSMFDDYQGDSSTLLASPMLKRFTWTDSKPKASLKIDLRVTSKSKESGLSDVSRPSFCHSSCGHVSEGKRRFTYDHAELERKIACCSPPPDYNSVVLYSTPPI
# Chain of sheep Cyclooxygenase-2 (Cox2), PTGS2 (gene 443460) (P79208 whole entry, looked up): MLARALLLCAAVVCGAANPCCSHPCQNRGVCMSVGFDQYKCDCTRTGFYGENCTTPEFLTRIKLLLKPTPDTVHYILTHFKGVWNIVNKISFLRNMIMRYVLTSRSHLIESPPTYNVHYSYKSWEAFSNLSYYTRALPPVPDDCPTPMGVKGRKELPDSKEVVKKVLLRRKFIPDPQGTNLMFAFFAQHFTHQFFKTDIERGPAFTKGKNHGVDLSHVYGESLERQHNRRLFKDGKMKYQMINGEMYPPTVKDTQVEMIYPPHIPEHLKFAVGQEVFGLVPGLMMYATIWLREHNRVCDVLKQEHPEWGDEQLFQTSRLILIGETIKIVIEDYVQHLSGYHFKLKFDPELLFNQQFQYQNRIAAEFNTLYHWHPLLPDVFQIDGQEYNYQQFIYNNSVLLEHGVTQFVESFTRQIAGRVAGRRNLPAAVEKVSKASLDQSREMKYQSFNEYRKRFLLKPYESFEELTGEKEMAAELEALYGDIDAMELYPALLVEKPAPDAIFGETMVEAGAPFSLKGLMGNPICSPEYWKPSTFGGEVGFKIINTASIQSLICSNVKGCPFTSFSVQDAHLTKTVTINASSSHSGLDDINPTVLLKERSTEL
# Chain of human Vascular Endothelial Growth Factor Receptor 3 (VEGFR3), FLT4 (gene 2324) (P35916 whole entry, looked up): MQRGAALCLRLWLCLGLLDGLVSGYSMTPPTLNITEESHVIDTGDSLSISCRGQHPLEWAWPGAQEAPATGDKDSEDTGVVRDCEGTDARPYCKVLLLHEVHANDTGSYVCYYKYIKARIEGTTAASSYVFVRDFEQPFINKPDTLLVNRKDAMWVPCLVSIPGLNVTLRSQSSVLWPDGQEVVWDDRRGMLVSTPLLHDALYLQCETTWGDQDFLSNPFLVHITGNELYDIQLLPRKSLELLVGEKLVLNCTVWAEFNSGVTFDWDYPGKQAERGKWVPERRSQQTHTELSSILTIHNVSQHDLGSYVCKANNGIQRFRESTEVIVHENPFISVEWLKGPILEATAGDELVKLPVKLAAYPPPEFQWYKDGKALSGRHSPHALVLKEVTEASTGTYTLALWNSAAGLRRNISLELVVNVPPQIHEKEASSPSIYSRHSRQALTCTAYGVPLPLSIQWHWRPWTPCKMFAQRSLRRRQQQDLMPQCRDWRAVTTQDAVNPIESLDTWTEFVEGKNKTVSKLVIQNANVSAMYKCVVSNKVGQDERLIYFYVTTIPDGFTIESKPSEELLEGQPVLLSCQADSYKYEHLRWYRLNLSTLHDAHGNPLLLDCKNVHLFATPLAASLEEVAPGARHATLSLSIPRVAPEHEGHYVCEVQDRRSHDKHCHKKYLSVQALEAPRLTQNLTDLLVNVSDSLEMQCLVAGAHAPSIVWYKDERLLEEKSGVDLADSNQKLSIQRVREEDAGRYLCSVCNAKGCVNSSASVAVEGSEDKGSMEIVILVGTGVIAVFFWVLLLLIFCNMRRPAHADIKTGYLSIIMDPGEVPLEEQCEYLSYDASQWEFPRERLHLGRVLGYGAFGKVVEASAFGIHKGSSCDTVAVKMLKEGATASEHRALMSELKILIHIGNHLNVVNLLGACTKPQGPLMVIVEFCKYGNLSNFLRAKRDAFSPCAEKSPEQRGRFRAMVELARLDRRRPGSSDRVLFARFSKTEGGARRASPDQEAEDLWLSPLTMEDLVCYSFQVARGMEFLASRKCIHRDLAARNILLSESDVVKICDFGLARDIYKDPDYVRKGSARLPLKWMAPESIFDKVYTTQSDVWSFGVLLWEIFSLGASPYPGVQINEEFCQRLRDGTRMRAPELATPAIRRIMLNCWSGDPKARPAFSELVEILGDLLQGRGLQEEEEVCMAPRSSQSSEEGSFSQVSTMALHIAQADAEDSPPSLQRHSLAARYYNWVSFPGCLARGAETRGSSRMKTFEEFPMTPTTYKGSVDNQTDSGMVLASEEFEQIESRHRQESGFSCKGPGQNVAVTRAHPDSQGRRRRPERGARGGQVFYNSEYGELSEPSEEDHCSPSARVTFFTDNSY
# Chain of human Vascular Endothelial Growth Factor Receptor 2 (VEGFR2), KDR (gene 3791) (P35968 whole entry, looked up): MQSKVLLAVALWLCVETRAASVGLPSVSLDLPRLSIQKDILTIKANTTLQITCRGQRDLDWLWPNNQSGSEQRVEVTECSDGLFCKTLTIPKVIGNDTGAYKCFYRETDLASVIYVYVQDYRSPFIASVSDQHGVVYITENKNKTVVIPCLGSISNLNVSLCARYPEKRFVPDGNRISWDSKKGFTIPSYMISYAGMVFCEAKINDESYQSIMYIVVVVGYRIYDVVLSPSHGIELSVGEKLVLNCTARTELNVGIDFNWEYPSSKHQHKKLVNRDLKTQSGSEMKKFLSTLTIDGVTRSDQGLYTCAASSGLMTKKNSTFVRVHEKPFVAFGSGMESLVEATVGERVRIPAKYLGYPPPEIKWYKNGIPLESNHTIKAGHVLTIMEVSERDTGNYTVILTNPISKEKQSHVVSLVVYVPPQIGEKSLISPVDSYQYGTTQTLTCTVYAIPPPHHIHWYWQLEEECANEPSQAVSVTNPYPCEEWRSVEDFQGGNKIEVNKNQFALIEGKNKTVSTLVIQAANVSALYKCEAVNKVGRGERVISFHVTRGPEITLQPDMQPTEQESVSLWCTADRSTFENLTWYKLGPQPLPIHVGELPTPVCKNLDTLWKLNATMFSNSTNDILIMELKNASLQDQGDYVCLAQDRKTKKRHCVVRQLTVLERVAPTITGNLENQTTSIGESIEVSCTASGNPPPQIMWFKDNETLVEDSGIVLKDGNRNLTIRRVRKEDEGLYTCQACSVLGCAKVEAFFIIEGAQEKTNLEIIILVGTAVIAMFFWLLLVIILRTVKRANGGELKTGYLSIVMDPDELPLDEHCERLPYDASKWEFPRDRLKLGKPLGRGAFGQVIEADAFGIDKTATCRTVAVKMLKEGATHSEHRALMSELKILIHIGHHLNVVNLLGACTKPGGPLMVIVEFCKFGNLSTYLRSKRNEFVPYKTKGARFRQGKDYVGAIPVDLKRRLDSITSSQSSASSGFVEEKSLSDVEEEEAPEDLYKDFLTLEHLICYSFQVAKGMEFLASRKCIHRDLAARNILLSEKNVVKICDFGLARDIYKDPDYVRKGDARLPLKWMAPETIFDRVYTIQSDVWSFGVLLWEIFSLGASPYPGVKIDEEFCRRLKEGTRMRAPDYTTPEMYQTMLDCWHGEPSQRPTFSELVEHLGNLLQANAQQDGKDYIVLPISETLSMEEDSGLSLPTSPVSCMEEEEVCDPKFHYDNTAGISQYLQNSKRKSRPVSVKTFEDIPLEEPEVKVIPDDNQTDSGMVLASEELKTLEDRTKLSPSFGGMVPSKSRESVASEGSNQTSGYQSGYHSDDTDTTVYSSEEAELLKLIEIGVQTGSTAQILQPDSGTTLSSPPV
smiles,measurement,setting,value
CCC(C)Nc1c([N+](=O)[O-])cc(C(C)(C)C)cc1[N+](=O)[O-] (stereo unspecified),outcome,[1],inactive
same,outcome,[2],inactive
O=S(=O)(O)C(F)(F)C(F)(F)C(F)(F)C(F)(F)C(F)(F)C(F)(F)C(F)(F)C(F)(F)F,AC50,[1],33.2 µM (active) and 24.5 µM (active)
same,AC50,[3],6.66 µM (active)
same,AC50,[4],36.5 µM (active) and 28.4 µM (active)
same,AC50,[5],11.9 µM (active) and 11.4 µM (active) and 8.57 µM (active)
same,AC50,[6],7.45 µM (active) and 9.17 µM (active)
same,AC50,[7],27.2 µM (active) and 43.1 µM (active)
same,AC50,[8],9.06 µM (active)
same,outcome,[9],inactive
O=[N+]([O-])c1c(Cl)c(Cl)c(Cl)c(Cl)c1Cl,outcome,[10],inactive
COc1cc(OC)nc(NC(=O)NS(=O)(=O)c2cc(NC=O)ccc2C(=O)N(C)C)n1,outcome,[11],inactive
CNC(=O)Oc1ccccc1OC(C)C,AC50,[12],5.05 µM (active)
same,outcome,[11],inactive
Cc1[nH]c(=O)n(C(C)(C)C)c(=O)c1Cl,outcome,[11],inactive
CCOc1nc(NC)nc(NC(=O)NS(=O)(=O)c2ccccc2C(=O)OC)n1,outcome,[1],inactive
CC[C@H](C)[C@H]1O[C@]2(C=C[C@@H]1C)C[C@@H]1C[C@@H](C/C=C(\C)[C@@H](O[C@H]3C[C@H](OC)[C@@H](O[C@H]4C[C@H](OC)[C@@H](O)[C@H](C)O4)[C@H](C)O3)[C@@H](C)/C=C/C=C3\CO[C@@H]4[C@H](O)C(C)=C[C@@H](C(=O)O1)[C@]34O)O2 (tested in a mixture with another compound),AC50,[2],17.2 µM (active)
same,AC50,[13],5.19 µM (active)
same,outcome,[7],inactive
same,AC50,[8],8.68 µM (active)
same,outcome,[14],inactive
O=[N+]([O-])/N=C1\NCCN1Cc1ccc(Cl)nc1,AC50,[10],11.4 µM (active)
Oc1ccc(Cl)cc1Cc1ccccc1,outcome,[1],inactive
same,AC50,[3],3.4 µM (active) and 9.3 µM (active)
same,outcome,[15],inactive
same,AC50,[4],9.39 µM (active)
same,AC50,[16],38.2 µM (active)
same,outcome,[16],inactive
same,AC50,[9],36.2 µM (active) and 38.3 µM (active)
COP(=O)(OC)OC=C(Cl)Cl,AC50,[12],6.37 µM (active)
same,outcome,[9],inactive
[2H]C1([2H])[n+]2ccccc2-c2cccc[n+]2C1([2H])[2H],outcome,[11],inactive
C#CCN1C(=O)COc2cc(F)c(N3C(=O)C4=C(CCCC4)C3=O)cc21,outcome,[8],inactive
same,AC50,[17],25 µM (active)
same,AC50,[9],1.11 µM (active)
Oc1cc(Cl)ccc1Oc1ccc(Cl)cc1Cl,outcome,[6],inactive
same,outcome,[7],inactive
same,AC50,[8],18.6 µM (active)
same,outcome,[18],inactive
same,outcome,[16],inactive
same,outcome,[9],inactive
